This passage reports binding signal results from paper PMC7862700, “An all-to-all approach to the identification of sequence-specific readers for epigenetic DNA modifications on cytosine”.

What all share (assay): DAPPL (digital affinity profiling via proximity ligation, sequencing); 10 mM Tris-HCl pH 7.5, 50 mM NaCl, 1 mM DTT, 4% glycerol, room temperature, 30 min; GST-TFs on glutathione beads, 16-mer random dsDNA library, 0.1% formaldehyde crosslink after washing; high values mean tight binding
In one experiment the target is T1, FLI1 (Homo sapiens, UniProt Q01543 1-452).
T1 sequence: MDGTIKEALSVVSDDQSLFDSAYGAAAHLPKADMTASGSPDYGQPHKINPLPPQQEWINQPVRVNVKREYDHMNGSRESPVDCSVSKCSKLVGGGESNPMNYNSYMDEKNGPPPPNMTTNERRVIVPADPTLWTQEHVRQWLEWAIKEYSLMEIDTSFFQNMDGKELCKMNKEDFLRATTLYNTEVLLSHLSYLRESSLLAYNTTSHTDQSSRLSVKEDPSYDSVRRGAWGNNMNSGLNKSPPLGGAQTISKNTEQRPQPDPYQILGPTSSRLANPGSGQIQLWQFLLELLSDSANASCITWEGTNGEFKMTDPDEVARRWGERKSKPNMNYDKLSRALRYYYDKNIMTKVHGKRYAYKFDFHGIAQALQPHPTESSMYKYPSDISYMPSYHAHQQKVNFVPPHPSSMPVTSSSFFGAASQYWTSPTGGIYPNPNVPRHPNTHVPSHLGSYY
To be noted: protein: recombinant; tags: N-terminal GST; dsDNA, one strand shown. A digest of the protocol:
(§1)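 Binding signal is each hexamer's read frequency for a factor divided by its frequency in the tag-only sample. The factors were GST-fused human transcription factors from yeast, captured on glutathione beads, DNA-barcoded and pooled with that sample. Pools were incubated with 200 nmole of a random double-stranded 16-mer DNA library in Tris/NaCl/DTT/glycerol buffer at room temperature for 30 min, then washed, crosslinked with 0.1% formaldehyde, proximity-ligated with BsaI/T4 ligase (1 h, 37 °C), PCR-amplified and sequenced on an Illumina NextSeq500.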

The target in another experiment is T2, ELK1 (Homo sapiens, UniProt P19419 1-428).
T2 sequence: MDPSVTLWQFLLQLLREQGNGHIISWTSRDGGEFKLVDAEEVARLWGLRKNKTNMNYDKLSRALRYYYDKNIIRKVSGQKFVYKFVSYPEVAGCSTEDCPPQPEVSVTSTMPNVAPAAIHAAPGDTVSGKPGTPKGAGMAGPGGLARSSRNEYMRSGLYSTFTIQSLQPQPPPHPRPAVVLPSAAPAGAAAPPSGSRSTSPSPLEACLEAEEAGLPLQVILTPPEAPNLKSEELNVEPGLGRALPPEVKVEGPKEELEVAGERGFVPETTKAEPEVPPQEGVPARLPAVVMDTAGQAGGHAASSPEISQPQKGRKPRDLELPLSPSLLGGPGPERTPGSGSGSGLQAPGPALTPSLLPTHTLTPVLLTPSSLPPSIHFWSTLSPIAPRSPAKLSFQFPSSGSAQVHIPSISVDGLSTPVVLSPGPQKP
To be noted: protein: recombinant; tags: N-terminal GST; dsDNA, one strand shown. Put shortly:
as §1

A further experiment addresses T3, GABPA (Homo sapiens, UniProt Q06546 1-454).
T3 sequence: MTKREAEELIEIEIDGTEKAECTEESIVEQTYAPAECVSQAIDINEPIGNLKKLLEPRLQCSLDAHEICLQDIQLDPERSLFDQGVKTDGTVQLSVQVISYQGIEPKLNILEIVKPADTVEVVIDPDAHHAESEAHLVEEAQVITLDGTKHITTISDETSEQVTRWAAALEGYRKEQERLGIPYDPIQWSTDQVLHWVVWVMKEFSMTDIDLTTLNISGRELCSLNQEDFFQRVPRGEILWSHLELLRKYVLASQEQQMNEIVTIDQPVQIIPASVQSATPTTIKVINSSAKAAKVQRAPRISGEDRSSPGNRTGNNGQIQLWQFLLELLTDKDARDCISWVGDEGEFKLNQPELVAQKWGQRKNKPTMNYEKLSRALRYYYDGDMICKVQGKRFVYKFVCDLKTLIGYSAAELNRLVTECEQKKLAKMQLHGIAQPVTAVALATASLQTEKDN
The conditions noted are these: protein: recombinant; tags: N-terminal GST; dsDNA, one strand shown. Put shortly:
as §1

Another experiment addresses T4, ERG (Homo sapiens, UniProt P11308 1-479).
T4 sequence: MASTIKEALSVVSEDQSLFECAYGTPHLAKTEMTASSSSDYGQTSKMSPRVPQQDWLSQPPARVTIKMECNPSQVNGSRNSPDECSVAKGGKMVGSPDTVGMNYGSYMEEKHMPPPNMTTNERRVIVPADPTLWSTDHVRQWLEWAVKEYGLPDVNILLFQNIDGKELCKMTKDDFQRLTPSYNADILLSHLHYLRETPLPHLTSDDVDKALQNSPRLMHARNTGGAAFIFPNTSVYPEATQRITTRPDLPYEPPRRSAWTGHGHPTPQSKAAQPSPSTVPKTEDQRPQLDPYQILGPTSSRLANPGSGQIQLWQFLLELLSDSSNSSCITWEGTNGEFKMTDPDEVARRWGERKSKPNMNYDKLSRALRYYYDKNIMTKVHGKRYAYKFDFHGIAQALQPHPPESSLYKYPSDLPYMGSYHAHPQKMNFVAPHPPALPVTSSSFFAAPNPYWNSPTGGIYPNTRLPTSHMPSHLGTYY
To be noted: protein: recombinant; tags: N-terminal GST; dsDNA, one strand shown. Put shortly:
as §1

The target in another experiment is ELF1 (Homo sapiens, UniProt P32519 1-619). To be noted: protein: recombinant; tags: N-terminal GST; dsDNA, one strand shown. Put shortly: as §1
For a further experiment, the target named is T5, EHF (Homo sapiens, UniProt Q9NZC4 1-300).
T5 sequence: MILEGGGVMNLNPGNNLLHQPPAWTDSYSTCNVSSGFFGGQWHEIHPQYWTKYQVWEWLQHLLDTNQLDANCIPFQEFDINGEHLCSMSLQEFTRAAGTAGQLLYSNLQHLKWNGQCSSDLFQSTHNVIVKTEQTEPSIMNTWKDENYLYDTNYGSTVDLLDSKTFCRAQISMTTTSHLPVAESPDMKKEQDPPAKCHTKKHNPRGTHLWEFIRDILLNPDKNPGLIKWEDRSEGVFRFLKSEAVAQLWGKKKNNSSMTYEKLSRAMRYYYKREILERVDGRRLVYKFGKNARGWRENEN
The conditions noted are these: protein: recombinant; tags: N-terminal GST; dsDNA, one strand shown. Put shortly:
as §1

For the next experiment, the target named is SPI1 (Homo sapiens, UniProt P17947 1-270). The conditions noted are these: protein: recombinant; tags: N-terminal GST; dsDNA, one strand shown. Put shortly:
as §1

A further experiment concerns the target SPIB (Homo sapiens, UniProt Q01892 1-262). The conditions noted are these: protein: recombinant; tags: N-terminal GST; dsDNA, one strand shown. A digest of the protocol:
as §1

The next experiment concerns the target T6, ELK3 (Homo sapiens, UniProt P41970 1-407).
T6 sequence: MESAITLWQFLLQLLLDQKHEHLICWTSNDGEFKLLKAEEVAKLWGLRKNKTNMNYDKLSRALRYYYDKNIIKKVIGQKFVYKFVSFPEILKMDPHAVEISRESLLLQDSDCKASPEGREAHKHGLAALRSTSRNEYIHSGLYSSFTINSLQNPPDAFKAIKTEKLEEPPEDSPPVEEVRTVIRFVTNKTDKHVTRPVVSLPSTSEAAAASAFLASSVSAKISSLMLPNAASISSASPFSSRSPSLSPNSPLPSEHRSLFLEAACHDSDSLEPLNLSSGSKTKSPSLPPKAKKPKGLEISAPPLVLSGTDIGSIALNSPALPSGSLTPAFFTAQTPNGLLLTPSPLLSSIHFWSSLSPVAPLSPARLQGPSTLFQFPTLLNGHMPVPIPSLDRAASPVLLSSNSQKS
The conditions noted are these: protein: recombinant; tags: N-terminal GST; dsDNA, one strand shown. Put shortly: as §1

The target in the next experiment is T7, FEV (Homo sapiens, UniProt Q99581 1-238).
T7 sequence: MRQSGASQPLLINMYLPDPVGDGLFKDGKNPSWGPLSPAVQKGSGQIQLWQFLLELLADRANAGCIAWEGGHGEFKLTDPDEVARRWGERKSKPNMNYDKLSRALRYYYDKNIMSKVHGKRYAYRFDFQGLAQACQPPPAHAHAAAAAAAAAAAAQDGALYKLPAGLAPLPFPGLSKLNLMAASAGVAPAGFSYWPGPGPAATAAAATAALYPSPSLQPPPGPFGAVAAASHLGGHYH
To be noted: protein: recombinant; tags: N-terminal GST; dsDNA, one strand shown. A digest of the protocol: as §1

The next experiment deals with ETV5 (Homo sapiens, UniProt P41161 1-510). To be noted: protein: recombinant; tags: N-terminal GST; dsDNA, one strand shown. A digest of the protocol: as §1
For another experiment, the target named is HSF1 (Homo sapiens, UniProt Q00613 1-529). The conditions noted are these: protein: recombinant; tags: N-terminal GST; chain copies: 3; dsDNA, one strand shown. A digest of the protocol:
as §1

A further experiment deals with T8, SPIC (Homo sapiens, UniProt Q8N5J4 1-248).
T8 sequence: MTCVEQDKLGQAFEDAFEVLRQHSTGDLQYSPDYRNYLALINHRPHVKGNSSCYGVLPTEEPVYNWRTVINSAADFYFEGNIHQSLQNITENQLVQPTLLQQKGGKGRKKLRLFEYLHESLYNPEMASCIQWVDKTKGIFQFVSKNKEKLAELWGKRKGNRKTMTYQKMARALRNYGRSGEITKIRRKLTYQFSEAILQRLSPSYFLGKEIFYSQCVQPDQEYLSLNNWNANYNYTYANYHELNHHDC
The conditions noted are these: protein: recombinant; tags: N-terminal GST; dsDNA, one strand shown. A digest of the protocol: as §1

For a further experiment, the target named is ELF4 (Homo sapiens, UniProt Q99607 1-663). The conditions noted are these: protein: recombinant; tags: N-terminal GST; dsDNA, one strand shown. Put shortly: as §1
For another experiment, the target named is T9, ELK4 (Homo sapiens, UniProt P28324-2 1-405).
T9 sequence: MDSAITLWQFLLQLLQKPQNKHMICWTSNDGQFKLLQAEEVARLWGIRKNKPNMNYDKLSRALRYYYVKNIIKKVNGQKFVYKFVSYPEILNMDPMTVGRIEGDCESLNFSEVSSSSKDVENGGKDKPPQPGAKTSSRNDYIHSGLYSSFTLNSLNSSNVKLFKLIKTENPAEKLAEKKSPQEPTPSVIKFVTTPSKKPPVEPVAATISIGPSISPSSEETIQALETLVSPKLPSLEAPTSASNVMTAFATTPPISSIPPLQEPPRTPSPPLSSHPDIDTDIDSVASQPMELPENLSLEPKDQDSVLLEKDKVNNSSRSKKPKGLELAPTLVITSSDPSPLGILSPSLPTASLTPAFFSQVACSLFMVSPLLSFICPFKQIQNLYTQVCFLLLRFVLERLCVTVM
To be noted: protein: recombinant; tags: N-terminal GST; dsDNA, one strand shown. Put shortly:
as §1

For another experiment, the target named is T10, ETV2 (Homo sapiens, UniProt O00321 1-342).
T10 sequence: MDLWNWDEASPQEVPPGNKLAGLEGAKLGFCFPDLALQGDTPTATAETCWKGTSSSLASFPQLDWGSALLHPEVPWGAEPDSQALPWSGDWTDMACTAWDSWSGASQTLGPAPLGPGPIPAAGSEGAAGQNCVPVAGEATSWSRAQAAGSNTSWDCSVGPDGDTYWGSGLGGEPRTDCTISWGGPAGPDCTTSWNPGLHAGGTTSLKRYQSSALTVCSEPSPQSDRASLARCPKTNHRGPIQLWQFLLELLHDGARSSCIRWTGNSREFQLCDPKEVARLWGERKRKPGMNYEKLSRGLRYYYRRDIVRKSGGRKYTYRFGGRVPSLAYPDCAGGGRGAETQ
The conditions noted are these: protein: recombinant; tags: N-terminal GST; dsDNA, one strand shown. Put shortly: as §1

A further experiment deals with T11, ELF3 (Homo sapiens, UniProt P78545 1-371).
T11 sequence: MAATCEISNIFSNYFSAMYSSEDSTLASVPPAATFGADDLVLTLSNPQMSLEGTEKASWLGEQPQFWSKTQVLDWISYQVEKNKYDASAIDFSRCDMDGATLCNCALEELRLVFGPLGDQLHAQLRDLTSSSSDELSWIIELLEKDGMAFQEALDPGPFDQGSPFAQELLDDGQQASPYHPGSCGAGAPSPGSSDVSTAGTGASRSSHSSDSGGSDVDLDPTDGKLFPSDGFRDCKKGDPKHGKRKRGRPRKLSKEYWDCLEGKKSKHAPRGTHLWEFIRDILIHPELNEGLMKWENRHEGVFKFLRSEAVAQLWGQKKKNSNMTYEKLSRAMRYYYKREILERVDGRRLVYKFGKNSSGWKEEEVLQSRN
The conditions noted are these: protein: recombinant; tags: N-terminal GST; dsDNA, one strand shown. Put shortly: as §1

Another experiment concerns the target CRX (Homo sapiens, UniProt O43186 1-299). To be noted: protein: recombinant; tags: N-terminal GST; dsDNA, one strand shown. A digest of the protocol:
as §1

The next experiment has as its target ETV1 (Homo sapiens, UniProt P50549 1-477). The conditions noted are these: protein: recombinant; tags: N-terminal GST; dsDNA, one strand shown. Put shortly:
as §1

SPIB, sequence (Q01892 whole entry): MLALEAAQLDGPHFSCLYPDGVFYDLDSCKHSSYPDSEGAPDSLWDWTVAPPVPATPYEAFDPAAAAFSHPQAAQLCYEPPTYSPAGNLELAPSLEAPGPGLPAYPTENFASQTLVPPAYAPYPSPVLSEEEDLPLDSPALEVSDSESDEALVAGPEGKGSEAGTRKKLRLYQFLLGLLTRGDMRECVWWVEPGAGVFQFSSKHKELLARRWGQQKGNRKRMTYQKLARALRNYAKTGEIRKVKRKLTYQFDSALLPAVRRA
ELF4, sequence (Q99607 whole entry): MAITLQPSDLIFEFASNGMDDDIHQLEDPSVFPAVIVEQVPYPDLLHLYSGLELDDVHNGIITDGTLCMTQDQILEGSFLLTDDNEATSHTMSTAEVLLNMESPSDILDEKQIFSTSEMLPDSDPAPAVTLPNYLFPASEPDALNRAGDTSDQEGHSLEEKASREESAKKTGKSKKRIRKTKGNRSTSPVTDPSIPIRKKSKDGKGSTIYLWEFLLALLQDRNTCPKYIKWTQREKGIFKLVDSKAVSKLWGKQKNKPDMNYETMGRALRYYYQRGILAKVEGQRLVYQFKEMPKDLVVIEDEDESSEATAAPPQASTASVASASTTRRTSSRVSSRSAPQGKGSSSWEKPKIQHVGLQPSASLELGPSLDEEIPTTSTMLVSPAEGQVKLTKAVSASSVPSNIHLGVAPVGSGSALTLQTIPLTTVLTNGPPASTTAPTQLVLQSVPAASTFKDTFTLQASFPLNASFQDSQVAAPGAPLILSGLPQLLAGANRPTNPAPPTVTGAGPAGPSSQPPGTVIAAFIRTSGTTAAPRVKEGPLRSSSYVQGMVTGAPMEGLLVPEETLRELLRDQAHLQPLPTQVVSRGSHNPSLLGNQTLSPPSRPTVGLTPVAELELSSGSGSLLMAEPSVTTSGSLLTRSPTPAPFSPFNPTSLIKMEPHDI
HSF1, sequence (Q00613 whole entry): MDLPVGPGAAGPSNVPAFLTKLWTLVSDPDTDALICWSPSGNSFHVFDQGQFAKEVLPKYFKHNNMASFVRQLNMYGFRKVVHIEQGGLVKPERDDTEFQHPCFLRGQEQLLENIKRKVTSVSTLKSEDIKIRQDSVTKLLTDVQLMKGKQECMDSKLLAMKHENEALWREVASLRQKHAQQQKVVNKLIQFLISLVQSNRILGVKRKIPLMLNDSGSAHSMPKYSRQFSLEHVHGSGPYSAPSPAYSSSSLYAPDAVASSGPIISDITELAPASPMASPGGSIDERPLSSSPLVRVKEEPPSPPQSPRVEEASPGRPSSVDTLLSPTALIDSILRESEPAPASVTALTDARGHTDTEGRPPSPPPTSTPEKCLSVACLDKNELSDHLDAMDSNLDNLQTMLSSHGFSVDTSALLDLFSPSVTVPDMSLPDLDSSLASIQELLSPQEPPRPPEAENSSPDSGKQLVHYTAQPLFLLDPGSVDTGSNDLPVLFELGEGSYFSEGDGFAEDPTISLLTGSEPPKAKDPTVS
ETV5, sequence (P41161 whole entry): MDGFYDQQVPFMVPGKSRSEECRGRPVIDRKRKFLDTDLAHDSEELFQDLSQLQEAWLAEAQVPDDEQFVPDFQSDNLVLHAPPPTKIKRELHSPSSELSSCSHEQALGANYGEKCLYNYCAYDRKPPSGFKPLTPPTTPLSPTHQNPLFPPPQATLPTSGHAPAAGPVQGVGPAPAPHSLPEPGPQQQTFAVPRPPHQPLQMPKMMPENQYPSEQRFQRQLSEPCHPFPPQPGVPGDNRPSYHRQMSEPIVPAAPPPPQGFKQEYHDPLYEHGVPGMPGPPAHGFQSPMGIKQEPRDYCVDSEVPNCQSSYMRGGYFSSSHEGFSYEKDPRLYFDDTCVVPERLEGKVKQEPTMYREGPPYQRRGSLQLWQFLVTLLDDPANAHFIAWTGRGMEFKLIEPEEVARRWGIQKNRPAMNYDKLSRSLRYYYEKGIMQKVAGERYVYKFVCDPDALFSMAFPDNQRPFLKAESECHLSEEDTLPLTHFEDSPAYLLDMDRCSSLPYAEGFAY
CRX, sequence (O43186 whole entry): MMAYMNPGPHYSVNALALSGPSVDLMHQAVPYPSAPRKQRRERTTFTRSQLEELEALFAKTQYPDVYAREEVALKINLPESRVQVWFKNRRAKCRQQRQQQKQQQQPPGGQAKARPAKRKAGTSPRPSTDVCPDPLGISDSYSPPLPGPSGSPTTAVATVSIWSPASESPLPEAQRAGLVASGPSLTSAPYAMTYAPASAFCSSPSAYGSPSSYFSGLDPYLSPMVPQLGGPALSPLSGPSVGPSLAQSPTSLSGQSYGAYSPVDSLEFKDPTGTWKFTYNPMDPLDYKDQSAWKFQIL
ELF1, sequence (P32519 whole entry): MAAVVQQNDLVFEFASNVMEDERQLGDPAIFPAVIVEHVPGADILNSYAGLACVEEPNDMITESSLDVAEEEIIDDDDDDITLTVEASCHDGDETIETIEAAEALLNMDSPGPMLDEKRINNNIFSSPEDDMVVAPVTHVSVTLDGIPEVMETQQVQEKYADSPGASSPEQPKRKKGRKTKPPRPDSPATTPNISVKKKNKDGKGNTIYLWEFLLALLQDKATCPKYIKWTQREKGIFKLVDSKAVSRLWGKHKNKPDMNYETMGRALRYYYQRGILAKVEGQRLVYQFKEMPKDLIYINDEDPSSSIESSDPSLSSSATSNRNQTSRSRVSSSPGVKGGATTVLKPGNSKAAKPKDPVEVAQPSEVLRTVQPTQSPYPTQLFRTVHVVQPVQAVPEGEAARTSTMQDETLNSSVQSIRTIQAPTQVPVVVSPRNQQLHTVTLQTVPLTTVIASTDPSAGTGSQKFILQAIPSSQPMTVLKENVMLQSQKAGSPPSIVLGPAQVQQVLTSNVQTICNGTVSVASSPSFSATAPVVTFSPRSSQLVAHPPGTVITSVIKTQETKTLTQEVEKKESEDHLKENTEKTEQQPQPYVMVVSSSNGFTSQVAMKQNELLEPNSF
ETV1, sequence (P50549 whole entry): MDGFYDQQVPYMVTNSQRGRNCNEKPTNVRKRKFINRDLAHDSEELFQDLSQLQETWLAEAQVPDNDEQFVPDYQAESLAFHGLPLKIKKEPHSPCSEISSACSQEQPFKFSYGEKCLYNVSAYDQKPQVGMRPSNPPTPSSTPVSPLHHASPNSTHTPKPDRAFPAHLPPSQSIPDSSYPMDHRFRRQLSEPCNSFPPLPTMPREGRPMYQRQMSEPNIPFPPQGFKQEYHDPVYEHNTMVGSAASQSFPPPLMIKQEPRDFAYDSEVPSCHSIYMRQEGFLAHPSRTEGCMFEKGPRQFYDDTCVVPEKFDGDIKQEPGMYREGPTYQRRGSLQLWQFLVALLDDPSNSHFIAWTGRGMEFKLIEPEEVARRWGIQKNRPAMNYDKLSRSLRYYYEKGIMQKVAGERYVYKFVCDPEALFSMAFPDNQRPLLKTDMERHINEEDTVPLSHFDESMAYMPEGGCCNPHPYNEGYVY

For ACGATA, the binding signal in the experiment with FLI1 was 1.19 fold enrichment (6-mer frequency, TF over GST control); with ELK1 it was 1.12 fold enrichment (6-mer frequency, TF over GST control); with GABPA, 1.23 fold enrichment (6-mer frequency, TF over GST control); with ERG it was 1.14 fold enrichment (6-mer frequency, TF over GST control); with ELF1, 1.19 fold enrichment (6-mer frequency, TF over GST control); in the experiment with EHF, 1.15 fold enrichment (6-mer frequency, TF over GST control). Further, the binding signal with SPI1 is 1.09 fold enrichment (6-mer frequency, TF over GST control); with SPIB it was 1.23 fold enrichment (6-mer frequency, TF over GST control); with ELK3, 1.16 fold enrichment (6-mer frequency, TF over GST control); with FEV, 1.12 fold enrichment (6-mer frequency, TF over GST control); in the experiment with ETV5, 1.16 fold enrichment (6-mer frequency, TF over GST control); with HSF1, 1.17 fold enrichment (6-mer frequency, TF over GST control). For the same sequence, the binding signal with SPIC was 1.38 fold enrichment (6-mer frequency, TF over GST control); with ELF4, 1.22 fold enrichment (6-mer frequency, TF over GST control); with ELK4, 1.18 fold enrichment (6-mer frequency, TF over GST control); in the experiment with ETV2 it was 1.22 fold enrichment (6-mer frequency, TF over GST control); with ELF3, 1.04 fold enrichment (6-mer frequency, TF over GST control); with CRX, 1.26 fold enrichment (6-mer frequency, TF over GST control). Besides, the binding signal with ETV1 was 1.15 fold enrichment (6-mer frequency, TF over GST control).
